# Measured values taken from PubChem BioAssay AID540308 (The Scripps Research Institute Molecular Screening Center, 2011).
# Hit rate of the full screen: of about 360,000 compounds, about 3,500 (0.97%) were called active. Shown is part of a subset that was picked to be rich in actives. A number with no mark means an inactive call.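 Rule for the calls: active = activation above a per-plate cutoff, the mean activation of sample wells on that plate plus 3 SD (cut at about 8% in these data); inactive = the rest.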
# Molecular target: Melanocortin receptor 4 (Homo sapiens) (UniProt P32245)
# Assay: activators of MC4R beta-arrestin recruitment – cell-based, luminescence, agonist arm of biased-ligand search, primary screen (AID 540308)
# Details: U2OS MC4R beta-arrestin complementation, at 8.9 µM, active compounds read high, percent of melanotan II response, DMSO zero
# Melanocortin receptor 4 (Homo sapiens), sequence (P32245 whole entry, looked up): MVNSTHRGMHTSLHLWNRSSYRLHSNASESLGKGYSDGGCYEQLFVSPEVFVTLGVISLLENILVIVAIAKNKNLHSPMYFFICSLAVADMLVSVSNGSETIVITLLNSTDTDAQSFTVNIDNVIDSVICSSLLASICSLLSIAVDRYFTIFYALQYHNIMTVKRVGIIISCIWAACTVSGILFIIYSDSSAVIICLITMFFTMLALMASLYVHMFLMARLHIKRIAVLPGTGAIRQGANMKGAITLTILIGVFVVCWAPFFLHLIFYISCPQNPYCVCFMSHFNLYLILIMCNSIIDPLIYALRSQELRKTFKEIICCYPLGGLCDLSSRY
row,Compound,activation
1,O=C(O)c1cscn1,-0.73%
2,O=[N+]([O-])c1cccc(C=NN=Cc2ccccc2O)c1,9.24% (active)
3,O=C(COC(=O)CNC(=O)c1ccco1)Nc1ccc(F)cc1,-0.58%
4,Cc1cc(=O)oc2c3c(cc(OCC(=O)NCC(O)c4ccccc4)c12)OC(C)(C)CC3 (centres undefined),2.2%
5,CCOCCC(=O)Nc1ccc2c(c1)c(=O)n(C)n2-c1ccc2ccccc2c1,-1.1%
6,COc1cccc(-c2cc(NC(C)=O)c3ncc(-c4cccc(C(C)=O)c4)n3c2)c1,3%
7,O=C(Nc1nnc(Cc2ccccc2)s1)c1cnccn1,-0.34%
8,O=C(N[C@@H](Cc1ccccc1)C(=O)OCc1ccccc1)c1nc[nH]c1C(=O)NC1CCNCC1,-0.82%
9,S=C(Nc1ccccc1)Nc1ccc2ccccc2c1,0.79%
10,CC(C)CNC(=O)C1(C)CCCN1C(=O)CSc1ccccc1 (centres undefined),-1.48%
11,COc1cc(OC)c(C(=O)OCC(=O)N2CC(=O)Nc3ccccc32)cc1OC,-2.02%
12,CC1(C(=O)NCc2ccc3c(c2)OCO3)CCN1C(=O)Cc1cccc2ccccc12 (centres undefined),-2.21%
13,O=c1c2c(-c3ccccc3)ccnc2[nH]n1-c1ccccc1,-0.95%
14,CCOc1ccc(Cl)cc1-c1cc(C(=O)NCc2cccs2)[nH]n1,1.31%
15,CC1(C(=O)Nc2cccnc2)Cc2c(-c3ccccc3)ccnc2O1 (centres undefined),-1.27%
16,CC(C)NC(=O)C1(C)CCCCCN1C(=O)c1ccc(-c2ccccc2)cc1 (centres undefined),-1.12%
17,O=C(NCc1ccc(F)cc1)c1cc(C2CCCCN2C(=O)c2ccccn2)on1 (centres undefined),1.1%
18,COc1ccc(-c2cc(NC=O)c3ncc(-c4cccc(C(=O)N(C)C)c4)n3c2)c(OC)c1,5.89%
19,COc1ccc(-c2noc(COc3ccc(Cl)c(C)c3)n2)cc1,9.56% (active)
20,Cc1ccccc1Cn1c(C)c(C(=O)NCc2cccc(C(F)(F)F)c2)sc1=O,2.6%
21,CC(=O)c1cccc(-c2cnc3c(NC=O)cc(-c4ccc(N5CCN(C)CC5)cc4)cn23)c1,-0.45%

row,Compound,activation
1,C#Cc1ccc(NC(=O)C2(C)CCN2C(=O)Cc2ccc(-c3ccccc3)cc2)cc1 (centres undefined),0.34%
2,CCOC(=O)C1(C)CCCN(C(=O)c2cccc(Cl)c2)C1 (centres undefined),0.39%
3,C=CCN(CC=C)S(=O)(=O)c1ccc(C(=O)Nc2nc3c(s2)CCc2ccccc2-3)cc1,1.77%
4,Cc1[nH]c2ccccc2c1C(=O)COC(=O)c1c(-c2ccccc2)noc1C,-0.48%
5,CCN(CC)CCN(C(=O)c1ccc2c(c1)CCCC2)c1nc2c(OC)cccc2s1,5.13%
6,CC(=O)c1ccc(N2CCN(C(=O)CCNC(=O)Cn3ccc4ccccc4c3=O)CC2)cc1,2.35%
7,CC(=O)c1ccc(Nc2nc(C(N)c3ccccc3)cs2)cc1 (centres undefined),1.43%
8,COc1cccc(-c2ccc3c(c2)N(Cc2ccccc2OC)C(=O)C(C)S3)c1 (centres undefined),0.04%
9,O=C(c1cc(-c2ccc(O)cc2)on1)N1CCOCC1,-1.26%
10,CCc1ccc2c(c1)NC(=O)C2(C)Cc1ccc(OC(F)(F)F)cc1 (centres undefined),-0.4%
11,NCCCNC(=S)NCCCN(Cc1ccc(Cl)cc1)c1ccc(Br)cn1,5.16%
12,Cn1cccc1C(=O)NNC(=O)COc1ccc(Br)cc1,-1.12%
13,Cc1ccc(Nc2nnc(SCc3ccccc3)s2)cc1,16.6% (active)
14,CCCNC(=O)C1(C)CCCN(Cc2cccc(C(F)(F)F)c2)C1 (centres undefined),0.13%
15,Cc1ccc(-c2cnc(C(O)c3cc(Cl)cc(Cl)c3)[nH]2)cc1 (centres undefined),9.5% (active)
16,Cc1c(C(=O)N2CCN(c3ccc(F)cc3)CC2)oc2c1C(=O)CCC2,-0.69%
17,COC(=O)Cn1nc(-c2ccccc2)c2cc(Cl)ccc21,-2.4%
18,CC(=O)Nc1ccc(-c2csc(NC(=O)Nc3ccccc3)n2)cc1,11% (active)
19,Cc1ccc(S(=O)(=O)NCCC(=O)Nc2ccc(C)c(Cl)c2)cc1C,10.6% (active)
20,COc1cc(C2C(C(=O)Nc3ccc(F)cc3)=C(C)Nc3nc(CCCO)nn32)cc(OC)c1OC (centres undefined),-1.43%
21,CC(C)Cn1cc(-c2cncc3nccn23)cn1,-1.32%

row,Compound,activation
1,COc1ccc(Nc2nc(NCc3ccco3)nc(N/N=C/c3ccccc3Cl)n2)cc1,-2%
2,Cc1ccc(NC(=O)Nc2ccccc2)c(Br)c1,21.9% (active)
3,Cc1coc2c(O)cc3c(c12)OC1(N2CCCCC2)C(=O)NCCCC31 (centres undefined),8.45% (active)
4,C/C(=N\NC(=O)CSc1nc2ccccc2c(=O)n1-c1ccccc1C)c1cccs1,-1.88%
5,O=C(CSc1nc2ccccc2c(=O)n1Cc1ccc(F)cc1)NCC1CCCO1 (centres undefined),-0.86%
6,COc1ccc(Nc2ncnc3ccc(Br)cc23)c(OC)c1,0.1%
7,COc1ccc(-c2cc(NC=O)c3ncc(-c4ccccc4)n3c2)cc1OC,21.5% (active)
8,CC1(C(=O)NCc2ccc3c(c2)OCO3)CCN1CCc1ccccc1 (centres undefined),1.41%
9,Cc1ccc(-n2nc3cc(C)c(NC(=O)c4cccnc4)cc3n2)cc1,2.16%
10,COc1ccc(C(CCNCc2ccccc2F)c2ccc(F)cc2)cc1 (centres undefined),2.17%
11,CCc1nc2ccc(C(=O)NCc3ccc(OC)cc3)cn2c1N(CC)Cc1cccc(Br)c1,-1.05%
12,O=C(NCc1ccccc1)C1CCCN(c2nc3ccsc3c(=O)s2)C1 (centres undefined),8.43% (active)
13,Cc1ccc(C(=O)NC(=S)Nc2ccc(N3CCOCC3)cc2)cc1,-0.72%
14,COc1ccccc1CNC(=O)c1cc(-c2cc(F)ccc2OC)n[nH]1,1.31%
15,CC(C)Oc1cc(F)ccc1-c1cc(C(=O)Nc2cccc(Cl)c2)[nH]n1,0.52%
16,COc1ccccc1NC(=O)Nc1nnc(Cc2ccc(F)cc2)s1,13.2% (active)
17,O=C(Nc1cccc(C(F)(F)F)c1)c1ccc(N2CCNCC2)c([N+](=O)[O-])c1,-2.39%
18,CC(C)(C)CC(=O)Nc1nc(C(N)Cc2ccc(C(F)(F)F)cc2)cs1 (centres undefined),9.49% (active)
19,O=C(CSc1ccccc1)Nc1nnc(/C=C/c2ccccc2)s1,10.9% (active)
20,CCc1ccc2c(c1)cc(CN(C(=S)Nc1ccccc1Cl)C1CC1)c1nnnn12,12.6% (active)
21,OC(c1ccccc1)c1nc(/C=C/c2ccc(C(F)(F)F)cc2)cs1 (centres undefined),1.43%

row,Compound,activation
1,CCCNC(=O)C1(C)CCCN(C(=O)c2oc3ccccc3c2C)C1 (centres undefined),-0.51%
2,CN(C)CCNC(=O)c1cccc(-c2cnc3c(NC=O)cc(-c4cccc(C(F)(F)F)c4)cn23)c1,13.3% (active)
3,Cc1ccc(NC(=S)NC(=O)c2ccc(-c3ccccc3)cc2)cc1,8.85% (active)
4,COc1cc(NC(=O)c2[nH]cnc2C(N)=O)cc(C(=O)Nc2cccc(C(F)(F)F)c2)c1,1.84%
5,CN1CCN(C(=O)c2ccc(-c3cc4nc(NCc5cccnc5)n(C)c(=O)c4s3)cc2)CC1,-1.19%
6,CNc1cc(-c2c(OC)cccc2OC)ncn1,0.41%
7,CC1(C(=O)NS(=O)(=O)c2ccccc2)CCN1C(=O)C1CCCCC1 (centres undefined),-1.69%
8,COCCNc1nnc(SCC(=O)NNC(=O)c2ccco2)s1,-0.17%
9,CC(C)Nc1nc(NCCOc2ccccc2Cl)c2sccc2n1,-1.08%
10,CCCNC(=O)C1(C)CCN1C(=O)C1(c2ccccc2)CC1 (centres undefined),1.14%
11,COc1cc(NC(=O)c2cccs2)ccc1NC(=O)c1ccccc1Cl,0.56%
12,O=C(Nc1ccc(N2CCOCC2)cc1)c1cccc2c(-c3ccc(F)c(F)c3)coc12,3.52%
13,Cc1noc(C)c1C(=O)N1CCC1(C)C(=O)NS(=O)(=O)c1ccc(C#N)cc1 (centres undefined),-1.23%
14,CC1(Cc2cccc(C#N)c2)C(=O)Nc2ccc(-c3cccc(C(F)(F)F)c3)cc21 (centres undefined),1.34%
15,Nc1nc(CSc2nnnn2-c2ccccc2)nc(Nc2ccccc2)n1,3.67%
16,CC(=O)OC[C@@H]1CN(Cc2ccccc2)C[C@H](n2cnc3c(NCc4ccco4)ncnc32)O1,-2.47%
17,COC(=O)c1ccc(S(=O)(=O)N2CCC(c3nc4ccccc4o3)CC2)cc1,-0.95%
18,COc1ccc2oc(-c3cccc(NC(=O)CSc4ccc(Cl)cc4)c3)nc2c1,5.84%
19,CCOc1ccc(C(=O)Nc2ccc(S(=O)(=O)NCC3CCCO3)cc2)cc1OCC (centres undefined),-3.73%
20,O=C(COC(=O)c1cccc(Br)c1)Nc1cccc2c1C(=O)c1ccccc1C2=O,22.1% (active)
21,CCN(C(=O)CSc1nnc(-c2ccncc2)o1)c1ccccc1,0.57%
